From PubChem BioAssay
Activity calls are given as the source filed them.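 How the source made its calls: active means RAM network inhibition above 8.4% in each of two replicates, 3 SD over the compound average; inconclusive means above 8.4% inhibition in only one replicate; inactive means 8.4% inhibition or less in each replicate.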

assay: RAM signaling pathway blockade in yeast – S. cerevisiae, Pdr1DBD-CYC8 efflux-inhibited sensitized strain, primary screen (AID 1298);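 further: 0% = DMSO untreated cells without growth and 100% = 10 µM 1-NA-PP1 full growth; higher means more yeast growth rescued from 5-FOA killing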; settings: S. cerevisiae cbk1-as DSE1-URA3 strain, 5-FOA growth OD615, 2 d; at 50 µM; hits give high values

Row | SMILES | RAM network inhibition
1 | CCCCC(=O)NCCc1cc2c(C)ccc(C)c2[nH]c1=O | 0.32% (inactive)
2 | CN1CCN(C2=C(Cl)C(=O)N(c3cccc(Cl)c3)C2=O)CC1 | 2.62% (inactive)
3 | Cc1ccc(Cn2c(=O)c3ccccc3n3c(CCC(=O)O)nnc23)cc1 | 6.3% (inactive)
4 | COc1cc(/C=N/n2cnnc2)ccc1OCC(=O)N1CCOCC1 | 6.03% (inactive)
5 | CCC(C)C(=O)Nc1nc2c(s1)C(=O)CC(C)(C)C2 (stereo not given) | 1.9% (inactive)
6 | O=C(C(Cc1ccccc1)n1cccc1)N1CCCCCC1 (stereo not given) | 2.67% (inactive)
7 | Cc1ccc(NC(=O)c2cc(-c3ccc(C)o3)nc3ccccc23)nc1 | 0.74% (inactive)
8 | Cc1cccc(-n2ncc3c(NCCCn4ccnc4)ncnc32)c1 | -0.32% (inactive)
9 | Cc1ccc(CNC(=O)C2CCCN(S(=O)(=O)c3cnc[nH]3)C2)cc1 (stereo not given) | 1.04% (inactive)
10 | CCCN1CCN(CCCNC(=O)Cn2ncc3c4ccccc4n(C)c3c2=O)CC1 | -0.33% (inactive)
11 | CN(C)c1cc(NC(=O)CN2CCOCC2)c2ccccc2n1 | 0.06% (inactive)
12 | CN(C)S(=O)(=O)c1ccc2c(c1)c(=O)c(C(=O)NCCCN1CCCCCC1)cn2C | 0.76% (inactive)
13 | CC(C)c1ccc(C(O)c2cnc(C(C)C)n2C)cc1 (stereo not given) | 1.77% (inactive)
14 | CCN(CC)C(=O)c1ccc(CS(=O)(=O)c2ccc(OC)cc2)o1 | 3.14% (inactive)
15 | COc1ccc2c(c1)CCc1cc(C(=O)N3CCN(c4ccc(N5CCOCC5)nn4)CC3)sc1-2 | 0.73% (inactive)
16 | COc1ccc(-c2[nH]c(-c3cccc(OC)c3)nc2SCC(=O)NCc2ccco2)cc1 | 11.2% (inactive)
17 | CCSc1nnc(N2C(=O)CC(c3ccsc3)C3=C2CC(C)(C)CC3=O)s1 (stereo not given) | 3.19% (inactive)
18 | CC1=C(C(=O)Nc2cccnc2)C(c2ccc(C(C)C)cc2)n2ncnc2N1 (stereo not given) | 1.4% (inactive)
19 | CCCCN=CC1=C(O)C(C(=O)OC)C(C)(C)CC1=O (stereo not given) | 1.5% (inactive)
20 | O=C1c2ccccc2C(Nc2cccnc2)N1Cc1ccccc1Cl (stereo not given) | 0.57% (inactive)

Row | SMILES | RAM network inhibition
21 | CC(=O)NC(CCS(C)(=O)=O)C(=O)Nc1cccc(C)c1 (stereo not given) | 2.51% (inactive)
22 | Cc1ccc(N2CCN(S(=O)(=O)N(C)C)CC2)c(C)c1 | 6.03% (inactive)
23 | CCOc1ccc(NC(=O)CCN2CCN(c3ccccc3)CC2)cc1 | 3.81% (inactive)
24 | CCOC(=O)C1=C(C)Nc2nnnn2C1c1ccc(OC)c(Br)c1 (stereo not given) | 0.79% (inactive)
25 | CC(C)c1nnc(NC(=O)Cc2cccs2)s1 | 0.83% (inactive)
26 | Cc1ccnc(NC(=O)C2CCC(CNc3c(N4CCCC4)c(=O)c3=O)CC2)c1 (stereo not given) | -0.21% (inactive)
27 | CCN(CCCNS(=O)(=O)c1ccc2c(c1)oc(=O)n2C)c1cccc(C)c1 | 7.59% (inactive)
28 | O=C(NCC1CCCO1)C1CCN(S(=O)(=O)c2cccc3cccnc23)CC1 (stereo not given) | 2.72% (inactive)
29 | CCn1c(C(=O)N2CCC(C(=O)N3CCN(c4ccccn4)CC3)CC2)cc2sccc21 | 1.16% (inactive)
30 | O=C(O)COc1ccc(S(=O)(=O)NCCc2ccccc2)cc1 | -2.61% (inactive)
31 | CCOC(=O)N1CCN(C(=O)c2ccc(CS(=O)(=O)c3c(Cl)cccc3Cl)o2)CC1 | 1.21% (inactive)
32 | CNC(=O)c1ccsc1NC(=O)c1ccccc1 | -1.39% (inactive)
33 | CSc1nc2ccccc2c(=O)n1N | 4.29% (inactive)
34 | CCN1CCN(C(c2cccs2)C(C)NC(=O)c2ccccc2)CC1 (stereo not given) | 5.79% (inactive)
35 | CC(Sc1nc(-c2ccccc2)cc(C(F)(F)F)n1)C(=O)N1CCCC1 (stereo not given) | 1% (inactive)
36 | CCOc1cccc(-c2nnc3n2N=C(c2cc(OC)ccc2OC)CS3)c1 | 6.09% (inactive)
37 | COc1cc(NC(=O)C2CCCN2S(=O)(=O)c2cccc3cccnc23)cc(OC)c1OC (stereo not given) | 2.32% (inactive)
38 | CCOC(=O)c1ccc(-n2c(C)nc3c(cnn3-c3ccccc3C)c2=O)cc1 | 2.95% (inactive)
39 | O=C(Nc1c(C(=O)NCc2ccco2)cnn1-c1ccccc1)c1ccc(F)cc1 | 0.53% (inactive)
40 | O=C(NCCC1=CCCCC1)C1CCN(S(=O)(=O)c2cccc3cccnc23)CC1 | 1.51% (inactive)
